Measured values as given in PubChem BioAssay.
Calls of active or inactive are those of the source.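 How the source made its calls, unless noted: active means visual image review flags a hit and inhibition of aggregation exceeds 20%; inconclusive means visual hit but inhibition at or below 20%; inactive means no hit on visual image review.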

Columns and labels:
[1] = inhibitors of TNFa-induced NFkB p65 translocation, primary screen, imaging, HUVEC, MLSMR starter and 10KST1 sets (AID 438;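 active means inhibition above 20% together with a positive visual image hit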;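 further: compound added about 3h40 before a 20 min TNFalpha stimulation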;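 on inhibition: signal is the nuclear over cytoplasmic p65 intensity ratio per well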); settings: HUVEC TNFa-induced p65 nuclear translocation; cell count: measured here: nuclei count (cytotoxicity indicator), at 2.08 µM; inhibition: at 2 µM, stronger effect = higher value, 0% TNFa-plus-vehicle, 100% no-TNFa wells
[2] = inhibitors of mutant huntingtin aggregation, primary screen, imaging, exon1htt(103Q)mCFP cells, high-content imaging (AID 483); settings: exon1htt(103Q)mCFP cell line, aggregate imaging, at 2 µM; inhibition of aggregation: stronger effect = higher value; nuclei count: measured here: cell count, toxicity;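 further: compound exposure lasted 3 days before fixation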;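 on nuclei count: percent of the per-plate median nuclei count of sample wells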
[3] = inhibitors of E-selectin induction by TNFa, primary screen, imaging, HUVEC, immunofluorescence, MLSMR starter and 10KST1 sets (AID 487;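 active means visually confirmed hit in the image check and inhibition above 20%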;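 on inhibition: signal is fraction of cell area covered by stained E-selectin grains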;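 on nuclei count: 100% = median nuclei count of all wells on the same plate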); settings: HUVEC TNFalpha-induced E-selectin immunofluorescence imaging, at 2 µM; inhibition: stronger effect = higher value; nuclei count: measured here: cell number, toxicity
[4] = target: Voltage-gated potassium channel subunit beta-2 (Rattus norvegicus) (UniProt P62483); assay: KvBeta enzyme negative modulators, primary screen, biochemical, NADPH fluorescence (AID 622;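 active means fluorescence slope higher than the sample average by over 3 SD, cut at about -0.22 in these data, passing the limit was not always enough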;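 further: slope of raw intensity against log time taken from 70 to 1610 s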); settings: recombinant KvBeta, 4-cyanobenzaldehyde reduction, at 10 µM, stronger effect = higher value
[5] = target: Voltage-gated potassium channel subunit beta-2 (Rattus norvegicus) (UniProt P62483); assay: KvBeta positive modulators, primary screen, biochemical, NADPH fluorescence (AID 623;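 active means NADPH fluorescence slope more negative than the mean of all samples by about 3 SD, 99.7% confidence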;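 further: fluorescence intensity change per second fitted from 20 to 320 s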); settings: Recombinant KvBeta, NADPH fluorescence decrease slope, 10 min; at 10 µM; stronger effect = lower value
[6] = target: Alpha-2C adrenergic receptor (Homo sapiens) (UniProt P18825); assay: modulators of alpha2C/GIRK thallium flux, primary screen, cell-based, HEK293 alpha2C/GIRK1/2 (AID 624;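 active means fluorescence slope after compound addition differing from the mean of all screened samples at 99.7% confidence, in either direction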;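 further: slope of fluorescence ratio to pre-addition baseline per second over 15 to 24 s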); settings: thallium flux BTC fluorescence, at 10 µM, actives lie on both sides
[7] = inhibitors of Sendai virus-induced IRF3 signaling, primary screen, TLR/RLR signaling modifier project, cell-based, Sendai virus stimulus, luciferase, 10K MLSCN set (AID 602276;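 active means inhibition at or above 50% at 10 µM; inactive means inhibition below 50%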;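 further: firefly luciferase from ISG56 promoter only with Renilla not read in this screen; 0% = Sendai virus plus DMSO and 100% = medium plus DMSO without virus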); settings: HEK293 RL24 IRF3 luciferase reporter, at 10 µM, stronger effect = higher value
[8] = inhibitors of poly I:C-induced TLR3 signaling, primary screen, cell-based, poly I:C stimulus, luciferase, 10K MLSCN set (AID 602277;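 active means inhibition of the reporter signal at or above 50%; inactive means inhibition below 50%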); settings: HEK293-TLR3 RL24 IRF3 luciferase reporter, at 10 µM, stronger effect = higher value

Sequence of Alpha-2C adrenergic receptor (Homo sapiens) (P18825 whole entry, looked up): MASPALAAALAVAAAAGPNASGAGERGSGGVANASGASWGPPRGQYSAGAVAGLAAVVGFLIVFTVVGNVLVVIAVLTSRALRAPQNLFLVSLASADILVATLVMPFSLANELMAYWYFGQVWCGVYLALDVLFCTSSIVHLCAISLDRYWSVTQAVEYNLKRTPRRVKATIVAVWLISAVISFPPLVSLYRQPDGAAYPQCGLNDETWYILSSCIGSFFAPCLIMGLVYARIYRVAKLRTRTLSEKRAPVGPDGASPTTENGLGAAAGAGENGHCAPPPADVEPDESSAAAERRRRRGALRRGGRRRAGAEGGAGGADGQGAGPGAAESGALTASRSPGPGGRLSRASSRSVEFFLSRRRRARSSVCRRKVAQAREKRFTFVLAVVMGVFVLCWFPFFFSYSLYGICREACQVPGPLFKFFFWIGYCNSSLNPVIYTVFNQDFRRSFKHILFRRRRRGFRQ
Sequence of Voltage-gated potassium channel subunit beta-2 (Rattus norvegicus) (P62483 whole entry, looked up): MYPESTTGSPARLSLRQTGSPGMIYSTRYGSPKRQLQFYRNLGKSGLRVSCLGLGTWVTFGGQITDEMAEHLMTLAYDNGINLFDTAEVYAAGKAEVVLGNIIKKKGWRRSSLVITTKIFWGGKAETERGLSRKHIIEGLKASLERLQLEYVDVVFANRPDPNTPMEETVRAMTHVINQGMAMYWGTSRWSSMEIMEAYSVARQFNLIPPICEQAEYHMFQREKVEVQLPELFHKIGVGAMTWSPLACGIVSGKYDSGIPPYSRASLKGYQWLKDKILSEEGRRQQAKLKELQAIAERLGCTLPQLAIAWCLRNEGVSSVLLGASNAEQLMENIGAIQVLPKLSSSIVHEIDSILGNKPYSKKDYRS

Compound	cell count [1]	inhibition [1]	inhibition of aggregation [2]	nuclei count [2]	inhibition [3]	nuclei count [3]	fluorescence slope [4]	NADPH fluorescence slope [5]	slope [6]	inhibition [7]	inhibition [8]
CCN1CCN(CCCNC(=O)C2c3ccccc3C(=O)N(C)C2c2ccc(OC)cc2)CC1 (centres undefined)	567	15.4% (inactive)	-1.2% (inactive)	82.8%	31.9% (inactive)	93.8%	-0.504 (inactive)	-1.6e-06 (inactive)	0.00453 (inactive)	2.59% (inactive)	14% (inactive)
CCOC(=O)c1ccc(Oc2cc(C)nc(SC)n2)cc1	484	10.1% (inactive)	13.3% (inactive)	117%	-192% (inactive)	134%	-0.47 (inactive)	-9.6e-06 (inactive)	0.00614 (inactive)	15.8% (inactive)	19.9% (inactive)
CC1=C(C(=O)OC2CCCCCC2)C(c2ccc(C)o2)C2=C(CCCC2=O)N1 (centres undefined)	420	3.9% (inactive)	-10% (inactive)	102%	-22.9% (inactive)	108%	-0.572 (inactive)	-2e-05 (inactive)	0.00508 (inactive)	-8.61% (inactive)	-19.9% (inactive)
CCOC(=O)c1cc(-c2ccc(N)cc2)sc1N	588	14.8% (inactive)	24% (inactive)	90.5%	26.4% (inactive)	100%	-0.433 (inactive)	-7.7e-05 (inactive)	0.00189 (inactive)	-50.5% (inactive)	-117% (inactive)
OC1(c2cccc(C(F)(F)F)c2)CCN(c2ccc(-c3ccccc3)nn2)CC1	853	4.3% (inactive)	-13.4% (inactive)	96.8%	-25.2% (inactive)	106%	-0.456 (inactive)	-4.5e-05 (inactive)	0.00688 (inactive)	-40.7% (inactive)	-99% (inactive)
Cc1nnc(N2C(=O)C(O)=C(C(=O)c3ccco3)C2c2ccc(F)cc2)s1 (centres undefined)	881	4.6% (inactive)	-4.4% (inactive)	122%	2.7% (inactive)	123%	-0.601 (inactive)	-4.6e-05 (inactive)	0.00826 (inactive)	12.3% (inactive)	19.7% (inactive)
COc1ccc(C(=O)NCC(=O)NC2=NCCS2)cc1	772	-11.6% (inactive)	-22.1% (inactive)	69.1%	-43.6% (inactive)	106%	-0.591 (inactive)	-5.5e-05 (inactive)	0.00756 (inactive)	5.81% (inactive)	28.4% (inactive)
O=C(c1ccc2c(c1)OCO2)N1CCCN(C(=O)c2ccc3c(c2)OCO3)CC1	522	5% (inactive)	-1.1% (inactive)	103%	-123% (inactive)	106%	-0.417 (inactive)	-0.0001 (inactive)	0.0056 (inactive)	15.7% (inactive)	28.5% (inactive)
O=C(CCN1C(=O)C2C3C=CC(C3)C2C1=O)N1CCN(c2ccccc2Cl)CC1 (centres undefined)	776	-18.1% (inactive)	-5% (inactive)	123%	2.5% (inactive)	107%	-0.399 (inactive)	-4.7e-05 (inactive)	0.00465 (inactive)	10.7% (inactive)	11.9% (inactive)
